High-throughput results: PubChem BioAssay, National Center for Advancing Translational Sciences (NCATS)
In the library only some 1.3% were active in any assay of this set; here they are far more common.
Six1-Eya2 inh: qHTS Assay for Inhibitors of the Six1/Eya2 Interaction | AID 651725, 2012 | 360,000 compounds, 0.56% hits | activity change, % (concentration not given with the values) | AlphaScreen GST-Six1/His-Eya2 binding, biochemical; hits give low values | Homeobox protein SIX1 (Homo sapiens) + Protein phosphatase EYA2 (Homo sapiens), …
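AlphaScreen with GST-Six1 and His-Eya2 (5X mix: 250 nM and 500 nM), glutathione donor and nickel acceptor beads; buffer 50 mM Tris pH 8.0, 300 mM NaCl, 1 mM TCEP; 1 h at 37 C in the dark.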
CtBP-E1A blk: qHTS Assay for Inhibitors of the CtBP/E1A Interaction; AlphaScreen GST-E1A/His-CtBP binding, 1536-well; hits give low values; 340,000 compounds, 0.49% hits; AID 651724, 2012; activity change, % (concentration not given with the values)
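AlphaScreen with 125 nM GST-E1A and 125 nM His-CtBP (5X stocks) in Tris pH 8.0, 300 mM NaCl, BSA, Tween 20, TCEP. Compounds preincubated 2 h at 37 deg C, then glutathione donor/nickel acceptor beads added for 1 h at 37 deg C in dark.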
CCT modulator: High-Throughput Screening for Modulators of Cytosolic Chaperonin Activity; purified chaperonin ATPase assay, HTRF ADP detection, 30 min; 360,000 compounds, 0.3% hits; activity change, % (concentration not given with the values), hits read low; in the data active means activity change below about -30%
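We incubate TRiC, 40 or 20 nM final, with library compounds at 76 uM and 10 uM ATP for 30 min at 37 °C. ADP formed is detected with Transcreener HTRF reagents after 30 min at room temperature.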
pAkt inh: HTS Assay for Inhibitors of Akt Phophorylation: Primary Screen; Neuro2A IGF-stimulated pAkt S473 HTRF, 20 min; hits give low values; activity change, % for hits at 50 µM; 360,000 compounds, 0.32% hits; AID 651550, 2012; in the data active means activity change below about -80%; inconclusive means mostly about -51% to -80%
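Single-point screen (50 µM final compound) in Neuro2A cells stimulated 20 min with 6 nM IGF at 37 deg C. After lysis, Ser473-phosphorylated Akt read by HTRF (ex 330 nm, em 615/665 nm) as the 665/615 ratio.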
Numbers without * were called inactive; i = inactive; u = inconclusive; x = not tested or not shown; ! = a repeat was not active. Unless noted, no stated cut-off is given here; in the data, active means activity change below about -65%; inconclusive means mostly about -30% to -63%; inactive means weaker than that. On the % scale 0 is the no-effect control and ±100 the full control effect.

SMILES | Six1-Eya2 inh | CtBP-E1A blk | CCT modulator | pAkt inh
Cc1ccc(C(=O)OCC(=O)Nc2ccccc2C(F)(F)F)cc1S(=O)(=O)N1CCCCC1 | -3 | 7 | 1 | i
COc1cc(N2CCCC2)c(OC)cc1/C=C(/C#N)c1ccc(F)cc1 | -78* | u | -3 | i
O=C1C(NS(=O)(=O)c2cccs2)=C(N2CCN(c3cccc(C(F)(F)F)c3)CC2)C(=O)c2ccccc21 | -68* | -80* | 1 | i
CCN(CC)c1ccc(/C=N/NC(=O)OC)c(O)c1 | -19 | -14 | 1 | i
C(=N\NC1=Nc2cccc3cccc1c23)/c1cccnc1 | u | -12 | -70* | i
O=C(N/N=C/c1cc(Br)c(Br)o1)c1ccc2c(c1)OCCO2 | -28 | -4 | 0 | i
CC(C)CC(=O)Nc1cccc(-c2cn3ccsc3n2)c1 | 6 | 1 | 0 | i
Cc1cccc2cc(C#N)c(SCC(=O)N3CC(=O)Nc4ccccc43)nc12 | -9 | -7 | -45* | u
COc1cc(C(=O)NCC(=O)OCc2ccccc2Cl)cc(OC)c1OC | 1 | -3 | -35* | i
CCOc1ccc(C(=O)N/N=C(\c2ccccc2)c2ccccn2)cc1 | u | -67* | -2 | i
c1ccc(-c2nccc(-c3ccco3)n2)nc1 | u | -67* | -7 | i
COC(=O)C1=C(O)C2(C(=O)O)CC(C(=O)OC)=C(O)C(C(=O)O)(C1)C2 | 9 | 3 | 0 | i
CCCCCc1cc(=O)oc2c(C(CCN3CCN(c4ccccc4)CC3)c3ccc(N(C)C)cc3)c(OC)cc(OC)c12 (stereo not given) | -66* | -28 | 0 | i
Cc1ccc(NC(=S)c2ccncc2)c(C)c1 | 1 | x | 0 | x
O=C(O)c1ccccc1N=Nc1c(O)[nH]c2ccc([N+](=O)[O-])cc12 | -72* | -85* | 0 | i
COc1ccccc1/C=C(/CC(=O)NCc1ccccc1)c1nc2ccccc2s1 | 6 | 1 | -34* | i
COc1ccc(C)cc1NC(=O)CSc1ccc(-c2ccccn2)nn1 | -83* | -85* | -3 | i
O=C(N/N=C/c1ccc(O)cc1O)c1ccc(NC(=O)C2CCCCC2)cc1 | -72* | -90* | -3 | i
N#CC(C#N)C(c1ccsc1)c1c(-c2ccccc2)[nH][nH]c1=O (stereo not given) | -3 | 5 | 0 | -108%*
COc1ccc(NC(=O)CSc2nc3ccc(Nc4nc(N5CCOCC5)nc(N5CCOCC5)n4)cc3s2)cc1 | 19 | x | -75* | x
COc1cc(Cl)cc(/C=N\NC(=O)c2ccc3c(c2)OCO3)c1O | -88* | u | 0 | i
COc1ccc(Cl)cc1C(Nc1cccnc1)c1ccc2cccnc2c1O (stereo not given) | u | -67* | 2 | i
O=C(C=Cc1ccc2c(c1)OCO2)OCC=Cc1ccc2c(c1)OCO2 | 10 | 13 | -3 | i
Oc1ccccc1C=NNC(=S)Nc1ccc(F)cc1 | -76* | -92* | 1 | i
O=C(CN1C(=O)c2cccc([N+](=O)[O-])c2C1=O)N1CCN(S(=O)(=O)c2ccccc2)CC1 | 2 | 0 | 2 | i
SMILES | Six1-Eya2 inh | CtBP-E1A blk | CCT modulator | pAkt inh
O=C(Cc1cccc([N+](=O)[O-])c1)Nc1ccc(C(=O)N2CCCCC2)cc1 | -4 | -1 | 0 | i
CC1CCN(C(=S)NC(=O)c2ccccc2)CC1 | -5 | 5 | -2 | -111%*
Cn1ccnc1/C(=N\NC(=O)c1ccccc1)c1cccc([N+](=O)[O-])c1 | -4 | -1 | -1 | i
CCCCCCNC(=O)OC12CN(C(=O)OC(C)C)N(C(=O)OC(C)C)CC1(O)CN(S(=O)(=O)c1ccc(C)cc1)C2 (stereo not given) | -5 | 4 | 1 | i
Cc1n[nH]c(=S)n(/N=C/c2cccs2)c1=O | u | -72* | 1 | i
Cc1cc(C)nc(Nc2nc(C(N)c3ccccc3)cs2)n1 (stereo not given) | -69* | -67* | 0 | i
NS(=O)(=O)c1ccc(CCNC(=O)COC(=O)CCc2c[nH]c3ccccc23)cc1 | -1 | -6 | -2 | i
O=C(NCc1ccccc1)c1cc(C2CCCCN2S(=O)(=O)c2cccc3cccnc23)on1 (stereo not given) | 1 | -1 | 0 | i
O=C1C2=C(Nc3ccccc3SC2c2ccco2)c2ccccc21 (stereo not given) | u | u | 1 | -114%*
O=C(COC(=O)/C=C/c1ccco1)Nc1cc(S(=O)(=O)N2CCOCC2)ccc1Cl | -1 | -18 | 2 | i
O=c1cc(/N=C/c2coc3cc(Br)ccc3c2=O)[nH]c(=S)[nH]1 | -15 | -14 | -2 | i
Oc1ccccc1N=Nc1ccccc1O | -86* | x | -4 | i
CCOC(=O)N1CCN(C2=C(NS(=O)(=O)c3ccccc3)C(=O)c3ccccc3C2=O)CC1 | u | u | 0 | i
CSc1ncccc1C(=O)OCC(=O)c1ccc(C)s1 | -7 | -1 | -4 | i
COc1ccc2ccccc2c1/C=N/NC(=O)c1sc(N)c(C#N)c1C | -7 | -2 | -2 | i
COc1ccc2[nH]c3c(c2c1)CCN1C(=O)C(CC(=O)NCc2cccc(C(F)(F)F)c2)C[C@H](C(=O)N2CCCCC2)[C@@]31CCc1ccccc1 (stereo not given in full) | 5 | -14 | -1 | i
Cc1cc(NC(c2cccnc2)c2ccc3cccnc3c2O)no1 (stereo not given) | -88* | -93* | 1 | i
CCC1CCCCN1C(=O)CSc1nnc(N)s1 (stereo not given) | 8 | 4 | -6 | i
CCS(=O)(=O)Nc1cccc(-c2ccc3nnc(-c4cccnc4)n3n2)c1 | -67* | -85* | -2 | i
O=C(NCC1CCCO1)c1ccccc1NS(=O)(=O)c1cc([N+](=O)[O-])ccc1Cl (stereo not given) | 0 | 10 | -1 | i
CCn1nnc(NC(=O)c2ccc(C(C)(C)C)cc2)n1 | 2 | 2 | 1 | -108%*
CC1CCN(C(C(=O)Nc2ccc3c(c2)OCO3)c2ccccc2)CC1 (stereo not given) | -12 | -7 | -84* | i
COCc1c(C(=O)OCC(=O)c2c(N)n(CC(C)C)c(=O)n(C)c2=O)oc2ccccc12 | -3 | 14 | 1 | -103%*
COc1ccccc1NS(=O)(=O)c1ccc(-c2cnc(C3CC3)o2)cc1 | -15 | x | -77* | x
Cc1cc([N+](=O)[O-])ccc1NC(=O)CCC(=O)N1CCCC1 | 7 | 10 | 0 | i
SMILES | Six1-Eya2 inh | CtBP-E1A blk | CCT modulator | pAkt inh
CCN(CC)S(=O)(=O)c1cc(NC(=O)CSCc2c(C)noc2C)ccc1C | -6 | 3 | 0 | i
O=[N+]([O-])c1ccc(Cl)c(/C=N/n2c(-c3ccncc3)n[nH]c2=S)c1 | -79* | -73* | 0 | i
COc1ccc(CCNC(=O)C/C(C)=N/NC(=O)c2ccc(N)cc2)cc1OC | 4 | -7 | 1 | i
O=C(CCCCCNC(=O)c1ccccc1)N/N=C/c1ccc(O)cc1O | -28 | u | -2 | i
COc1ccc(NC(=O)CN2CCN(c3ccc(C)cc3C)CC2)cc1 | -5 | 7 | -55* | i
CC(C)(C)OC(=O)N(CCc1ccccc1)Cc1ccccc1OCc1cccc(NC(=O)/C=C/c2ccccc2)c1 | -1 | 1 | -1 | i
Cc1cc(NC(=O)CC(C)C)c(=O)n(Cc2ccccc2F)c1 | -2 | x | -1 | i
